Sfp PPTase inh – inhibitors of Bacillus subtilis Sfp phosphopantetheinyl transferase; Biochemical Sfp PPTase activity, qHTS; Potency, µM, usual class: inhibitors; actives 3.5% (n = 310,000); AID 1490;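 also: the enzyme is Sfp with the accession as filed and its product quenches rhodamine fluorescence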
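After 15 min at room temperature with compound, 15 nM Sfp received 5 uM rhodamine-CoA plus 12.5 uM BHQ-2-ybbR (50 mM Hepes pH 7.6, 10 mM MgCl2). Rate came from the fluorescence difference over 30 min, ex 525/em 598 nm.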
TDP1 inh – TDP1 (human) enzyme inhibition; Q9NUW8; recombinant TDP1, AlphaScreen DNA substrate cleavage; Potency, µM (series often up to 130 µM), hits mostly inhibitors; actives 0.28% (n = 350,000); AID 485290; also: nearly all actives have a fitted effect of over 40% in size
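Here, a 5' biotin and 3' phosphotyrosine-FITC DNA oligonucleotide reports Tdp1 activity: intact substrate bridges AlphaScreen beads, while cleavage leaves a 3' phosphate and drops signal. All incubations at room temperature.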
G9a inh – blocks human histone lysine methyltransferase G9a. G9a H3K9 monomethylation, AlphaScreen, 2 h. Q96KQ7. actives 8.8% (n = 350,000). AID 504332. Potency, µM (top dose mostly 102 µM), most hits filed as inhibitors; also: nearly all actives have a fitted effect of over 75% in size
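Signal arises when biotinylated H3K9 peptide, once monomethylated, bridges streptavidin donor and antibody-captured acceptor beads. Enzyme at 20 nM was preincubated 15 min with test compounds; peptide 500 nM and SAM 20 uM then reacted for 2 h.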
JMJD2A Tudor – blocks the human JMJD2A Tudor domain. actives 4.4% (n = 390,000). O75164. Potency, µM (series often up to 114 µM), most hits filed as inhibitors. AlphaScreen JMJD2A-Tudor / H3K4me3 peptide binding; also: nearly all actives have a fitted effect of over 50% in size
Target sequence (O75164 whole entry, looked up, the tested form may be a part): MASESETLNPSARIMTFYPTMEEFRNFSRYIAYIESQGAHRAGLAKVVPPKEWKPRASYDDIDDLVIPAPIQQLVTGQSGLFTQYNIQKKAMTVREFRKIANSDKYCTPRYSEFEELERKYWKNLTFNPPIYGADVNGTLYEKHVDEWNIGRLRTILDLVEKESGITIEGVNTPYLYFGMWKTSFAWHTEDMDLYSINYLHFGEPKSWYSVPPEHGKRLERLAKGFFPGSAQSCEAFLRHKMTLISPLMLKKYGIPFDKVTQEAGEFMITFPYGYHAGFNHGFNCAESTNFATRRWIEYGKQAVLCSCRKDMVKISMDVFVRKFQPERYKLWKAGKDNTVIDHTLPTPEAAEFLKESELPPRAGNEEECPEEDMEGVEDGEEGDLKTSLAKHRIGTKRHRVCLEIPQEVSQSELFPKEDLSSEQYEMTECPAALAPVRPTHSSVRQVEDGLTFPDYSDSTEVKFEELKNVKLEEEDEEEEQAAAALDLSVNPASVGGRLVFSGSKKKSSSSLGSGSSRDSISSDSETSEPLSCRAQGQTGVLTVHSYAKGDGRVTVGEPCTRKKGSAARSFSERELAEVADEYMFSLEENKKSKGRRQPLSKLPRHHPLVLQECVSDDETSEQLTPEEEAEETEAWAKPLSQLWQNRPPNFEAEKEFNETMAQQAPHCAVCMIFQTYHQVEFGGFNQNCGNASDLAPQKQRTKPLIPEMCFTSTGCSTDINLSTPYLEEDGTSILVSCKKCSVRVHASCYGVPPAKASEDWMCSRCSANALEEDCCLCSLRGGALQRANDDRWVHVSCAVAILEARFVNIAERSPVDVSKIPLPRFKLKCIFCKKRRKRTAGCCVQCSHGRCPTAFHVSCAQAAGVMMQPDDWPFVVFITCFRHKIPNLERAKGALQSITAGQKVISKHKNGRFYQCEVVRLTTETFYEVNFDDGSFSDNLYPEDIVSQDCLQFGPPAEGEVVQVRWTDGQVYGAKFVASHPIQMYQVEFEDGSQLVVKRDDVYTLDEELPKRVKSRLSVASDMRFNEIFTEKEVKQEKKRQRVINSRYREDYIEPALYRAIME
BAZ2B block – inhibitors of human BAZ2B bromodomain; Potency, µM (doses to about 114 µM), hits mostly inhibitors; AlphaScreen BAZ2B-H3K14Ac peptide displacement; actives 4.4% (n = 360,000); also: nearly all actives have a fitted effect of over 60% in size
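BAZ2B (50 nM) with biotin-H3(5-23)K14Ac peptide (50 nM) in PBS pH 7.4, 0.01% Tween-20, preformed 30 min, then compound 30 min at room temperature; top concentration 110uM. AlphaScreen streptavidin donor/nickel chelate acceptor beads (10 ug/mL final), 20 min dark, signal read.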
HP1b binding inh – blocks HP1-beta chromodomain binding to methylated histone tails | P83916 | AlphaScreen HP1-beta / biotin-H3K9me3 peptide binding | Potency, µM (top dose mostly 114 µM), most hits filed as inhibitors | actives 0.56% (n = 390,000); also: nearly all actives have a fitted effect of over 70% in size
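HP1-beta protein (50 nM final) preincubated 30 min at room temperature with biotinylated H3(1-18)K9me3 peptide (50 nM) in PBS pH 7.4, 0.01% Tween-20, then compound added for 30 min. AlphaScreen streptavidin donor/nickel chelate acceptor beads (10 ug/mL final), 30 min dark, luminescence read.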
Of the large screens only hits and unclear results are named; the others gave an inactive call. The list is not random: actives were taken first. Their share in the collection is about 12%. Calls follow the shape of the dose curve; as a rule, active = well fitted curve in the direction sought with a large enough effect; inconclusive = small, poorly fitted or top-dose-only effect, or another doubt; inactive = no such curve, though single readings can be large; an effect the other way counts as inactive or inconclusive.

O=C(c1ccccc1)c1nn(-c2ccccc2)c(=O)cc1C(F)(F)F	BAZ2B block 89µM
COc1ccc(/C=C/C(=O)NC(=S)NN2CCCCC2c2cccnc2)cc1OC (stereo not given)	G9a inh 32µM
C=CCN1C(=O)/C(=C\c2cccc(OC(=O)c3ccco3)c2)SC1=S	G9a inh 79.4µM
Oc1ccc(-c2ccccc2)cc1CN1CCCCCC1	Sfp PPTase inh 89µM (no result: TDP1 inh)
CCC(C)[C@H](NC(=O)N1CCC(C)CC1)C(=O)OC (stereo not given in full)	none
Cc1c(O)ccc(C(=O)CN2CCN(c3ccc(F)cc3)CC2)c1O	G9a inh 45µM
Cc1ccsc1/C=C(\C#N)C(=O)Nc1c(C)n(C)n(-c2ccccc2)c1=O	G9a inh inconclusive
C=CCNC(=O)/C(=C\c1ccco1)NC(=O)c1ccco1	none (no result: TDP1 inh)
OCC(O)/C=N/Nc1nc(Nc2ccccc2)nc(Nc2ccccc2)n1 (stereo not given)	none (no result: TDP1 inh)
O=C(CN1C(=O)/C(=C\c2ccco2)SC1=S)Nc1ccc(O)cc1C(=O)O	Sfp PPTase inh 56µM, BAZ2B block 40µM
COc1ccc(CNS(=O)(=O)c2cc3c(cc2C)n(C)c(=O)c(=O)n3C)cc1	none (no result: Sfp PPTase inh)
Cc1ccc(S(=O)(=O)Nc2cccc(C(=O)N3CCN(c4ccccc4O)CC3)c2)cc1F	G9a inh 50.1µM (no result: Sfp PPTase inh)
COc1c(Br)cc(/C=N/n2c(-c3ccccc3)n[nH]c2=S)c(O)c1Br	Sfp PPTase inh 50µM, JMJD2A Tudor inconclusive (no result: TDP1 inh, G9a inh)
CCOc1ccccc1CNC(=O)CCc1cn(C)c2ccccc12	JMJD2A Tudor inconclusive, BAZ2B block inconclusive
NC(N)=Nc1ccc(Cl)cc1	none (no result: G9a inh, JMJD2A Tudor, BAZ2B block, HP1b binding inh)
COc1cccc(NC(=O)CN2C(=O)NC3(CCCC3)C2=O)c1	G9a inh inconclusive
O=C(NCC1CCN(C(=O)c2c(F)c(F)c(F)c(F)c2F)CC1)c1c(F)c(F)c(F)c(F)c1F	G9a inh 79µM
O=C(Nc1ccc(N2CCCC2)cc1)c1cc([N+](=O)[O-])ccc1N1CCOCC1	JMJD2A Tudor 45µM, BAZ2B block inconclusive, HP1b binding inh inconclusive (no result: G9a inh)
COC(=O)c1ccc(CNCC(O)COc2ccc(-c3ccccc3)cc2)cc1 (stereo not given)	none
O=C(Nc1ccccc1N1CCOCC1)c1ccco1	none (no result: TDP1 inh)
O=[N+]([O-])c1ccc(CSc2ccccn2)cc1	none (no result: TDP1 inh)
CC(C)N1CCc2c(sc(NC(=O)c3ccc(S(=O)(=O)N4CCc5ccccc54)cc3)c2C(N)=O)C1	G9a inh 18µM, JMJD2A Tudor inconclusive, BAZ2B block inconclusive (no result: TDP1 inh)
Cc1[nH]c2ccc(Br)cc2c(=S)c1C/C=C/Cl	G9a inh 35.5µM, BAZ2B block inconclusive
COc1cccc(/C=C/C(=O)Nc2cccc(C(C)=O)c2)c1OC	none
O=C(CN1C(=O)COc2ccccc21)N(Cc1ccccc1)Cc1ccccn1	G9a inh inconclusive
CN1C(=O)N(CC(=O)N2CCN(S(=O)(=O)c3ccc(Cl)s3)CC2)C(=O)C12CCCCC2	G9a inh inconclusive (no result: Sfp PPTase inh)
CC(=O)Nc1sc(N/N=C\c2ccc(O)cc2)nc1-c1cccs1	Sfp PPTase inh inconclusive, G9a inh 31.6µM, JMJD2A Tudor 39.8µM, BAZ2B block inconclusive, HP1b binding inh inconclusive
CCOC(=O)N1CCN(C(=O)c2cccc(NS(=O)(=O)c3ccc(F)c(F)c3)c2)CC1	none
CCOc1ccc(C2CC(=O)n3nc(C45CC6CC(CC(C6)C4)C5)nc3S2)cc1OC (stereo not given)	none
Cc1ccc(OCCC(=O)OCC(=O)NC(=O)NC2CCCCC2)cc1	none (no result: Sfp PPTase inh)
CCN(CC)c1ccc(/C=C2\SC(=O)N(C(C)C)C2=O)o1	Sfp PPTase inh 7.08µM, TDP1 inh inconclusive, G9a inh 7.08µM, BAZ2B block inconclusive
COc1ccc(CC(=O)NNC(=S)NC(=O)c2cccnc2)cc1	Sfp PPTase inh inconclusive, JMJD2A Tudor 20µM (no result: G9a inh)
CN(C1CCCCC1)S(=O)(=O)c1ccc2c(c1)c(=O)c(C(=O)NCCc1ccccc1)cn2C	none (no result: Sfp PPTase inh, BAZ2B block)
COCCNC(=O)c1cc2c(-c3ccc(Cl)cc3)nn(C)c2s1	none
Nc1nc(-c2ccc3c(c2)CCC(=O)N3)cs1	Sfp PPTase inh 39.8µM, G9a inh 44.7µM
O=C(NC1CC1)c1cccc(S(=O)(=O)Nc2ccccc2F)c1	none (no result: Sfp PPTase inh, TDP1 inh)
O=S1(=O)C2CC3C=CC2(O3)C(OCc2ccc(Cl)c(Cl)c2)C(Cc2ccccc2)N1Cc1ccc(Cl)c(Cl)c1 (stereo not given)	none (no result: G9a inh, BAZ2B block)
COc1cc2ncnc(NCc3cccc(F)c3F)c2cc1OC	G9a inh 44.7µM (no result: TDP1 inh)
Nc1nc(-c2ccc(Cl)cc2)c(N=Nc2ccc(S(=O)(=O)N3CCOCC3)cc2)s1	G9a inh inconclusive, JMJD2A Tudor inconclusive, BAZ2B block 7.1µM, HP1b binding inh inconclusive
Cc1noc(C)c1CSc1nc2ccccc2s1	none
C=CCn1c(=O)c2ccccc2n2c(SCc3nc4ccccc4s3)nnc12	G9a inh 12.6µM
Cc1c(P(=S)(c2ccccc2)c2ccccc2)c2ccccc2n1C(=O)NCc1ccc(F)cc1	none (no result: Sfp PPTase inh, G9a inh, BAZ2B block, HP1b binding inh)
COc1cc(OC)cc(C(=O)NCCN2CCOCC2)c1	G9a inh 8.9µM, JMJD2A Tudor 10µM, BAZ2B block 50µM, HP1b binding inh inconclusive
Cc1cccc(NC(=O)C2CCC(CNS(=O)(=O)c3ccc(Br)s3)CC2)c1 (stereo not given)	none (no result: Sfp PPTase inh)
CCOc1ccc2nc(Cl)c(C3CC(c4ccc(C)cc4)=NN3C(=O)CCC(=O)O)cc2c1 (stereo not given)	JMJD2A Tudor 79µM, BAZ2B block inconclusive (no result: Sfp PPTase inh)

High-throughput results (PubChem BioAssay)
